Compound activity from PubChem BioAssay.
The sample as a whole holds a higher share of hits than the screen did.
Cruzain Triton = inhibitors of Trypanosoma cruzi cruzain with detergent; P25779; Potency, µM, for the others: max response, negative = inhibition, actives largely listed as inhibitors; 200,000 compounds, 0.43% hits; purified cruzain, Z-FR-AMC fluorescence, 0.01% Triton;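 note: plate controls were neutral wells for no effect and buffer without enzyme for full effect; nearly all actives have a fitted effect of over 40% in size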
Target sequence (P25779 123-467 limits assumed): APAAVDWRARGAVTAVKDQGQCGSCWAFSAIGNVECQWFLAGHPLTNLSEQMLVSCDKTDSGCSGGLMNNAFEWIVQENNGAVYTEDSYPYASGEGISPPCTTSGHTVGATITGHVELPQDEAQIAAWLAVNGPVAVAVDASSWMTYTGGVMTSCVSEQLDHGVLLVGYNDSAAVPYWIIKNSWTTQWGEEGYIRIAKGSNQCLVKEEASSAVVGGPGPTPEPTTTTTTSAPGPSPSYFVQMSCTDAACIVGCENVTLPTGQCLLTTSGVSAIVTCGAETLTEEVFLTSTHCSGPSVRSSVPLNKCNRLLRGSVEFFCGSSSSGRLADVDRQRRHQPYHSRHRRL
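Steps: dispense cruzain (1.5 nM final) in acetate buffer pH 5.5 with DTT and 0.01% Triton X-100; pin-transfer compounds; incubate 15 min RT; add Z-FR-AMC (2 uM final); read fluorescence every 30 s, using the 60 s intensity change.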
Cruzain inh noDet = cruzain (T. cruzi) inhibition without detergent; Potency, µM, for inactives: max response, negative = inhibition, usual class: inhibitors; purified cruzain, Z-FR-AMC fluorescence, no detergent; AID 1476; P25779; 200,000 compounds, 2.3% hits;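 note: plate controls were enzyme without inhibitor for no effect and buffer without enzyme for full effect; nearly all actives have a fitted effect of over 40% in size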
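Purified cruzain at 1.5 nM, pre-incubated 15 min with compound at room temperature in 100 mM sodium acetate pH 5.5, 5 mM DTT, 0.00005% Triton X-100. Reaction started with 2 uM Z-FR-AMC; AMC fluorescence increase over 60 s gives rate.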
NS1 function inh = inhibitors of influenza NS1 protein function | Potency, µM (top dose mostly 46.1 µM), for inactives: at the top dose activity, positive = more growth | AID 2326 | 270,000 compounds, 0.4% hits; calls by dose curve; note: actives are rising curves; nearly all actives have a fitted effect of over 50% in size
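S. cerevisiae expressing influenza A NS1, grown in glucose, washed, then diluted 1:100 into pH 6.0 -URA galactose medium with 23 nl compound. Growth recovery read as OD600; NS1-free strain serves as control.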
* marks the source's active call; other numbers are inactive results; ? = inconclusive; nt = not tested or not shown. Unless noted, calls come from the whole dose curve; as a rule, active = well fitted curve in the direction sought with a large enough effect; inconclusive = small, poorly fitted or top-dose-only effect, or another doubt; inactive = no such curve, though single readings can be large; an effect the other way counts as inactive or inconclusive. Potency is the fitted concentration of half-maximal effect.

SMILES	Cruzain Triton	Cruzain inh noDet	NS1 function inh
Cc1nn(C)c(Oc2ccccc2)c1CCNC(=O)CCl	nt	nt	2.0%
CC(NC(=O)C12CC3CC(CC(C3)C1)C2)C(=O)N/N=C/C1=C(N2CCOCC2)C(=C\c2cccc([N+](=O)[O-])c2)/CC1 (stereo unspecified)	-7.1%	-21.4%	3.0%
Cc1ccc(S(=O)(=O)NCC(=O)OC(C(=O)c2ccccc2)c2ccccc2)cc1 (stereo unspecified)	?	?	-49.1%
Cc1ccc(CNC(=O)Cn2c(=O)n(Cc3ccc(F)cc3)c(=O)c3sc4ccccc4c32)cc1	-1.0%	-13.2%	nt
Cc1nc(C(=O)Nc2cccc(Cl)c2)nn1-c1cc(OC(C)C)c(Cl)cc1Cl	-0.8%	?	-10.9%
O=C(N/N=C/c1ccc(OC(=O)c2cccs2)cc1)c1cccc(F)c1	-22.1%	20µM*	0.8%
COc1cccc(NC(=O)CSc2nc(=O)n(Cc3ccco3)c3c2CCC3)c1	-3.7%	-14.1%	nt
CC(NC(=O)c1cc(COc2ccc3ncccc3c2)on1)c1ccc(F)cc1 (stereo unspecified)	nt	nt	-1.7%
CCC(Sc1nc(=O)cc(N)n1-c1cccc(C)c1)C(=O)Nc1cc(C)on1 (stereo unspecified)	-8.9%	-26.0%	-1.5%
CC(/C=N/NC(=O)c1ccc(CN2c3cccc4cccc(c34)S2(=O)=O)cc1)c1ccccc1 (stereo unspecified)	-5.0%	10µM*	?
O=C(NC(=S)Nc1ccccc1N1CCCCC1)c1ccc(-c2cccc([N+](=O)[O-])c2)o1	2.3%	5.01µM*	5.4%
CC(C)[C@H](NC(=O)OCc1ccccc1)C(=O)N[C@H](C=O)Cc1ccccc1	0.0316µM*	0.0316µM*	-11.1%
COc1ccc(NC(=O)C2CCN(S(=O)(=O)c3ccc4[nH]c5c(c4c3)CCCCC5)CC2)cc1	1.9%	-29.8%	nt
CCOC(=O)C1(Cc2ccc(Cl)cc2)CCN(C2CCC2)CC1	nt	nt	-22.6%
O=c1c(-c2cccs2)nc2cnc(Oc3ccccc3)nc2n1Cc1cccs1	-1.4%	?	nt
Cc1ccccc1NC(=O)COC(=O)c1cccnc1	nt	nt	5.2%
O=C(CCc1ccc(S(=O)(=O)N2CCOCC2)cc1)NCCc1ccccn1	4.0%	6.1%	5.8%
O=C(CN(c1ccc(F)cc1)S(=O)(=O)c1ccccc1)NC1CCCCCC1	nt	nt	10.3%
CCOC(=O)C1CSC(CC(=O)Nc2ccc(Cl)c(Cl)c2)C(=O)N1 (stereo unspecified)	-3.1%	-10.8%	14.7%
Cc1ccccc1OCc1nnc(SCC(=O)Nc2ccc3c(c2)oc2ccccc23)n1C	0.8%	20µM*	-18.9%
Cc1cccc(-n2nc3c(c2NC(=O)c2c(F)cccc2F)CS(=O)(=O)C3)c1C	nt	nt	-8.0%
Cc1cc(C(=O)Nc2nc(-c3ccccn3)cs2)ccc1[N+](=O)[O-]	nt	nt	5.4%
Cc1ccccc1-n1c(SCC(=O)c2c(N)n(C)c(=O)n(C)c2=O)nnc1-c1cccnc1	0.6%	11.5%	3.1%
O=C(Nc1nnc(SCc2cccc3ccccc23)s1)C1COc2ccccc2O1 (stereo unspecified)	-3.4%	25.1µM*	16.5%
Cc1cc(C)cc(N2C(=O)CS(=O)(=O)C23C(=O)N(Cc2ccccc2)c2ccccc23)c1 (stereo unspecified)	-4.7%	6.31µM*	nt
SMILES	Cruzain Triton	Cruzain inh noDet	NS1 function inh
CCOc1ccc2nc(SCc3ccc(CC(=O)O)cc3)c(C#N)cc2c1	nt	nt	1.8%
CCc1ccc(NC(=O)C(C)OC(=O)c2ccc(NS(=O)(=O)c3ccc(C)c([N+](=O)[O-])c3)cc2)cc1 (stereo unspecified)	-0.9%	15.8µM*	-35.5%
COc1ccc(OC)c(-c2cn(S(=O)(=O)c3ccccc3)nc2N)c1	-14.5%	-1.1%	-5.8%
Cc1ccccc1C(=O)Nc1sc2c(c1C(=O)N1CCCCC1)CCC(C(C)(C)C)C2 (stereo unspecified)	-0.4%	-12.5%	nt
CCOC(=O)c1sc(NC(=O)CSc2nc3c(c(-c4ccc(OC)cc4)c2C#N)CCCC3)c(C#N)c1C	9.7%	3.16µM*	-4.2%
COc1cccc(N2CCN(CC(=O)NC3=Nc4ccccc4N=C(C)C3c3ccccc3)CC2)c1 (stereo unspecified)	nt	nt	-8.8%
Cc1ccc(C(=O)N/N=C\c2sccc2C)cn1	nt	nt	-2.7%
CCOC(=O)c1ccc(NC(=O)Nc2c[nH]c(=O)[nH]c2=O)cc1	2.3%	8.1%	nt
O=C(Cn1cnc2sc(-c3ccccc3)cc2c1=O)NCc1ccccc1	1.4%	15.8µM*	-6.1%
COC(=O)CSc1nc(N)c(C#N)c(-c2ccco2)c1C#N	-2.7%	7.1%	-3.0%
COC(=O)c1c(C)[nH]c(C(=O)/C=C/c2ccccc2Cl)c1C	nt	nt	12.7%
O=C(c1ccc2nc(-c3ccco3)c(-c3ccco3)nc2c1)N1CCC2(CC1)OCCO2	25.1µM*	?	?
O=c1c2c3c(sc2ncn1Cc1ccc(F)cc1)CCC3	-1.5%	7.94µM*	-5.5%
c1ccc(-c2cnnn2-c2ccccc2)cc1	nt	nt	0.3%
Cc1ccc(Cl)cc1Nc1nc(-c2cccnc2)cs1	nt	nt	-85.1%
COc1ccc(-c2ccc(C#N)c(OC(=O)c3c(Cl)cccc3Cl)n2)cc1	28.2µM*	?	-13.4%
O=Cc1c2[nH]c3ccccc3c2cc2[nH]c3ccccc3c12	0.6%	25.1µM*	nt
O=C(O)[C@@H](c1ccccc1)N1Cc2ccccc2C1=O	-27.3%	15.8µM*	-6.9%
O=C(/C=C/c1ccc(F)cc1)Nc1nc2ccccc2[nH]1	-2.1%	10µM*	25.4%
CCOc1ccc(C2/C(=C(/O)c3ccc4c(c3)CC(C)O4)C(=O)C(=O)N2CC2CCCO2)cc1 (stereo unspecified)	nt	nt	29.4%
C/C(=N\Nc1nc(-c2ccccc2)cs1)c1cccs1	?	7.94µM*	11.9%
O=c1c2[nH]c3ccc(Br)cc3c2ncn1CCCn1ccnc1	-2.7%	-0.8%	4.9%
O=C(Cn1ncc2c3ccccc3n(Cc3ccccc3F)c2c1=O)N1CCN(c2ccccn2)CC1	nt	nt	3.6%
CCOC(=O)c1c(NC(=O)Cn2nc([N+](=O)[O-])c(Br)c2C)sc2c1CCC(C)C2 (stereo unspecified)	-4.0%	12.6µM*	3.4%
Cc1cc(C)nc(OC(C(=O)O)C(OCc2ccccc2)(c2ccccc2)c2ccccc2)n1 (stereo unspecified)	nt	nt	17.0%
SMILES	Cruzain Triton	Cruzain inh noDet	NS1 function inh
COC(=O)c1cc(NC(=O)CC2CCCC2)cc(C(=O)OC)c1	nt	nt	5.9%
CC1=C(C(=O)Nc2ccc(Cl)cc2)C(C(C)C)n2nc(SCc3cccc(C)c3)nc2N1 (stereo unspecified)	-2.1%	-0.1%	nt
CN(C)c1ccc(N=Cc2nc(-c3ccccc3)oc2OC(=O)c2cccc(Br)c2)cc1	-21.4%	25.1µM*	4.2%
CC(=O)Nc1ccc(Nc2ccc(N3C(=O)CCCC3=O)cc2[N+](=O)[O-])cc1	-8.4%	10.8%	-10.2%
Cc1ccc(CNC(=O)c2ccc(N3CCC4(CC3)CC(c3ccccc3)=NO4)c([N+](=O)[O-])c2)cc1	nt	nt	-6.9%
COc1ccc(CC(C)NCCC(c2ccccc2)c2ccccc2)cc1 (stereo unspecified)	nt	nt	-25.1%
O=C(CS(=O)(=O)c1c[nH]c2ccccc12)N1CCCCC1	4.2%	-10.3%	0.7%
CCCCC(=O)Nc1nc(C)c(-c2csc(Nc3ccccc3OC)n2)s1	-2.9%	?	18.3%
CC(=O)c1ccc(NC(=O)C2CCN(S(=O)(=O)c3ccc4[nH]c5c(c4c3)CCCCC5)CC2)cc1	-1.7%	-15.9%	nt
COc1ccc(-c2cc(C(=O)Nc3ccccc3SC)no2)cc1	4.5%	5.01µM*	-6.4%
C=CCn1c(=O)c2ccccc2n2c(SCC(=O)N(C)C)nnc12	nt	nt	0.1%
N#CCCn1cc(/C=N/NC(=O)c2ccncc2)c(-c2ccccc2)n1	2.7%	-3.5%	-11.7%
